uPA generation – qHTS for Inhibitors of Cell Surface uPA Generation; cell surface uPA generation assay, qHTS; Potency, µM (top dose mostly 38.3 µM), inactives show at the highest dose activity change, negative = inhibition, most hits filed as inhibitors; 330,000 compounds, 0.31% hits; AID 540303, 2011; active = well fitted inhibition curve with a large enough effect; inconclusive = small, poorly fitted or top-dose-only effect; inactive = no such curve, though single readings can be large or run the other way; tested in mouse RAW 264.7 cells; also: potency is read from the fitted curve at half-maximal effect; nearly all actives have a fitted effect of over 55% in size
DT40 TDP1 no CPT – qHTS for Inhibitors of human tyrosyl-DNA phosphodiesterase 1 (TDP1): qHTS in cells in absence of CPT; DT40 Tdp1-/- hTDP1 cells, no CPT, ATP luminescence, 48 h; 420,000 compounds, 15% hits; Potency, µM (highest dose often 46.2 µM), without a hit: at the top dose activity change, negative = growth inhibition, usual class: inhibitors; AID 686978, 2013; also: potency is read from the fitted curve at half-maximal effect; nearly all actives have a fitted effect of over 55% in size
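Luminescent ATP content (CellTiter-Glo) served as the growth readout. Knockout chicken DT40 cells expressing human TDP1 were exposed to compounds without camptothecin for a minimum 48 hr at 37 °C.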
TDP1 cell CPT – qHTS for Inhibitors of human tyrosyl-DNA phosphodiesterase 1 (TDP1): qHTS in cells in presence of CPT; chicken DT40 Tdp1-/-;hTDP1 cells + 20 nM CPT, ATP luminescence, 48 h; Potency, µM (series often up to 46.2 µM), inactives show top-dose activity change, negative = growth inhibition, usual class: inhibitors; AID 686979, 2013; 420,000 compounds, 12% hits; also: potency is read from the fitted curve at half-maximal effect; nearly all actives have a fitted effect of over 55% in size
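Cell growth measured by CellTiter-Glo luminescence after a minimum 48 h, 37 C compound exposure with 20 nM CPT in Tdp1-knockout DT40 cells stably expressing hTDP1, seeded 400/well; qHTS titration format.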
IL1B secr inh – qHTS for Inhibitors of Inflammasome Signaling: IL-1-beta AlphaLISA Primary Screen | THP-1 LPS/ATP IL-1B secretion, AlphaLISA, 16 h; active compounds read low | activity change, % at 57.5 µM | 360,000 compounds, 4.7% hits | AID 743279, 2014; in the data active = activity change below about -50%; inconclusive = mostly about -30% to -49%
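THP-1 cells pretreated 1 hr with compounds (up to 57.5 uM final), then stimulated with LPS (250 ng/mL final) plus ATP (1.25 mM final); secreted IL-1B measured by AlphaLISA after 16 hr, decreased signal indicating inhibition.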
HT1080NT lethal – qHTS for induction of synthetic lethality in tumor cells producing 2HG: qHTS for the HT-1080-NT fibrosarcoma cell line. HT-1080-NT fibrosarcoma viability, CellTiter-Glo ATP luminescence, 48 h. Potency, µM (top dose mostly 46.1 µM), for inactives: top-dose activity, negative = less viability, actives largely listed as cytotoxic. 360,000 compounds, 1.6% hits. AID 686970, 2013;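 also: NT is the 2HG producing partner of a matched IDH1 knockdown line; potency is read from the fitted curve at half-maximal effect; 0% = DMSO-treated cells and -100% = media-only wells without cells; nearly all actives have a fitted effect of over 55% in size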
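Toxicity toward the 2HG-producing NT line was scored as %Activity, normalised to DMSO and no-cell wells, from CellTiter-Glo luminescence after 48 hours' treatment.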
HT1080 IDH1KD tx – qHTS for induction of synthetic lethality in tumor cells producing 2HG: qHTS for the HT-1080-IDH1KD cell line; AID 686971, 2013; 360,000 compounds, 2% hits; HT-1080 IDH1 knockdown viability, ATP luminescence, 48 h; Potency, µM (highest dose often 46.1 µM), inactives show at the highest dose activity, negative = toxicity, actives largely listed as cytotoxic;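 also: potency is read from the fitted curve at half-maximal effect; 0% = DMSO wells and -100% = cell-free medium wells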
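Assay cells: HT-1080 with IDH1 knockdown, 750 per well, RPMI/5% FBS. Exposure: 48 h at 37 °C following 2 h pre-incubation. Read: CellTiter-Glo luminescence; fitted concentration-response, curve class assigned.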
Active calls of the source: *; [ ] = remark or other dose. Only some compounds are listed: those with a hit (about 19% of all), similar ones and a draw of the others. Unless noted, calls follow the shape of the dose curve; as a rule, active = well fitted curve in the direction sought with a large enough effect; inconclusive = small, poorly fitted or top-dose-only effect, or another doubt; inactive = no such curve, though single readings can be large; an effect the other way counts as inactive or inconclusive. Unless noted, % is scaled to controls: 0 for no effect and ±100 for the full control effect.

Screening CCOc1ccc2[nH]c(=O)c(CN(Cc3ccccc3OC)C(=O)c3ccccc3)cc2c1 returned DT40 TDP1 no CPT 3.3µM*, TDP1 cell CPT 6.5µM*, IL1B secr inh -10, HT1080NT lethal -7% and HT1080 IDH1KD tx inconclusive.
Screening COc1cccc(C(=O)NCCS(=O)(=O)N2CCN(C(=O)c3ccco3)CC2)c1 returned uPA generation 1%, DT40 TDP1 no CPT -1%, TDP1 cell CPT 4%, IL1B secr inh 18, HT1080NT lethal -5% and HT1080 IDH1KD tx -2%.
Cc1ccccc1-c1cc2nc(Oc3ccc4c(c3)OCO4)n(C)c(=O)c2s1 was read as DT40 TDP1 no CPT inconclusive, TDP1 cell CPT 12µM*, IL1B secr inh inconclusive, HT1080NT lethal 5% and HT1080 IDH1KD tx 0%.
`CCOC(=O)c1c(Nc2ccccc2)sc(/C=C2\C=Nc3ccccc32)c1O` gave uPA generation -5%, DT40 TDP1 no CPT inconclusive, TDP1 cell CPT 21µM*, IL1B secr inh 10, HT1080NT lethal inconclusive and HT1080 IDH1KD tx inconclusive.
For Cc1onc(-c2ccccc2Cl)c1C(=O)Nc1nnc(C(C)C)s1 the results were uPA generation 11%, DT40 TDP1 no CPT inconclusive, TDP1 cell CPT -9%, IL1B secr inh 22, HT1080NT lethal -20% and HT1080 IDH1KD tx -2%.
COCCCn1c(C(=O)NC2CCCCC2C)cc2c(=O)n3cccc(C)c3nc21 (configuration not stated) was read as uPA generation 15%, DT40 TDP1 no CPT 21µM*, TDP1 cell CPT 16µM*, IL1B secr inh 25, HT1080NT lethal -1% and HT1080 IDH1KD tx 0%.
Screening CC(C)(C)n1cnc2cc(NCc3ccccc3Cl)ccc21 returned DT40 TDP1 no CPT 15µM* and TDP1 cell CPT inconclusive.
For Cc1ccc(NC(=O)Cn2ccn(-c3ccc(F)c(F)c3)c(=O)c2=O)cc1C the results were DT40 TDP1 no CPT -2% and TDP1 cell CPT -2%.
Cc1cc(NC(=O)CCN2C(=O)C3C4C=CC(C4)C3C2=O)c2ccccc2n1 (configuration not stated) was read as uPA generation -6%, DT40 TDP1 no CPT 21µM*, TDP1 cell CPT inconclusive, IL1B secr inh -5, HT1080NT lethal -10% and HT1080 IDH1KD tx -11%.
Screening CN1CCc2c(sc3c2C(=O)NC(c2ccc(-c4ccc(Cl)cc4)o2)N3)C1 (configuration not stated) returned uPA generation -1%, DT40 TDP1 no CPT inconclusive, TDP1 cell CPT inconclusive, HT1080NT lethal -1% and HT1080 IDH1KD tx -3%.
Screening O=C(NCC1CC1)Nc1ccccc1 returned uPA generation 2%, DT40 TDP1 no CPT -23%, TDP1 cell CPT 3%, IL1B secr inh -8, HT1080NT lethal 21% and HT1080 IDH1KD tx 6%.
Screening O=C(c1ccccc1)c1cccc(C(=O)c2ccccc2)c1 returned uPA generation 16%, DT40 TDP1 no CPT -29%, TDP1 cell CPT 0%, IL1B secr inh -10, HT1080NT lethal 1% and HT1080 IDH1KD tx 0%.
COC(=O)[C@@]12C[C@@H](CC(=O)N3CCC(c4ccccc4)CC3)C(=O)N(Cc3cccc4ccccc34)C1=CCC(C)(C)C2 was read as DT40 TDP1 no CPT inconclusive, TDP1 cell CPT inconclusive, IL1B secr inh -17, HT1080NT lethal -14% and HT1080 IDH1KD tx -15%.
Screening Cc1ccc(S(=O)(=O)N2CCCC2CNC(=O)C(=O)NCc2ccc3c(c2)OCO3)cc1 (configuration not stated) returned DT40 TDP1 no CPT inconclusive, TDP1 cell CPT inconclusive, IL1B secr inh -8, HT1080NT lethal -13% and HT1080 IDH1KD tx -15%.
`CN(C)S(=O)(=O)c1cccc(NC(=O)COC(=O)c2cc(-c3cccc(Br)c3)nc3ccccc23)c1` gave uPA generation -2%, DT40 TDP1 no CPT inconclusive, TDP1 cell CPT inconclusive, IL1B secr inh 17, HT1080NT lethal -3% and HT1080 IDH1KD tx -3%.
Cc1ccccc1-c1cccc(CN2CCc3nnc(C(NS(C)(=O)=O)C(C)C)n3CC2)c1 (configuration not stated) was read as DT40 TDP1 no CPT inconclusive and TDP1 cell CPT -9%[9.04 µM].
For Nc1ccc(S(=O)(=O)N2CCCc3ccccc32)cc1 the results were uPA generation -8%, DT40 TDP1 no CPT -26%, TDP1 cell CPT -9%, IL1B secr inh 21, HT1080NT lethal 0% and HT1080 IDH1KD tx -4%.
CCOC(=O)c1c(NC(=O)C(C)NCc2ccco2)sc2c1CCC(C)C2 (configuration not stated) was read as uPA generation -5%, DT40 TDP1 no CPT 21µM*, TDP1 cell CPT inconclusive, IL1B secr inh inconclusive, HT1080NT lethal -25% and HT1080 IDH1KD tx inconclusive.
Screening COc1ccc(OC)c(C(=O)Nc2c(O)ccc3ccccc23)c1 returned uPA generation -4%, DT40 TDP1 no CPT 16µM*, TDP1 cell CPT 21µM*, IL1B secr inh inconclusive, HT1080NT lethal -12% and HT1080 IDH1KD tx -16%.
`CCOc1ccccc1C(=O)NC(C(=O)OCC(=O)NNC(=O)c1cccs1)C(C)C` (configuration not stated) gave DT40 TDP1 no CPT -27%, TDP1 cell CPT -8%, IL1B secr inh 22, HT1080NT lethal -2% and HT1080 IDH1KD tx -4%.
`COc1ccc(CCNCC(=O)Nc2ccc(C)c(Br)c2)cc1OC` gave uPA generation -5%, DT40 TDP1 no CPT inconclusive, TDP1 cell CPT 9.2µM*, IL1B secr inh -15, HT1080NT lethal inconclusive and HT1080 IDH1KD tx inconclusive.
COCCNC(=O)c1oc2ccc3c(c2c1C)C(O)CC(C)(C)O3 (configuration not stated) was read as uPA generation -40%, DT40 TDP1 no CPT 11%, TDP1 cell CPT 1%, IL1B secr inh 11, HT1080NT lethal 14% and HT1080 IDH1KD tx 20%.
For Cc1ccc(Cn2c(SCC(=O)NCc3ccc(Cl)cc3)nc3ccsc3c2=O)cc1 the results were DT40 TDP1 no CPT -3% and TDP1 cell CPT inconclusive.
`Cc1cc(-c2ccco2)c(C#N)c2nc3ccccc3n12` gave uPA generation -8%, DT40 TDP1 no CPT 18µM*, TDP1 cell CPT 15µM*, IL1B secr inh -12, HT1080NT lethal 1% and HT1080 IDH1KD tx -1%.
Screening CCn1c(Cc2ccc(OC)cc2)nc2ccccc21 returned uPA generation -1%, DT40 TDP1 no CPT -28%, TDP1 cell CPT inconclusive, IL1B secr inh -51*, HT1080NT lethal -8% and HT1080 IDH1KD tx -12%.
Oc1cc2c(cc1CN1CCc3ccccc3C1)OCO2 was read as uPA generation 3%, DT40 TDP1 no CPT inconclusive, TDP1 cell CPT inconclusive, IL1B secr inh -22, HT1080NT lethal -3% and HT1080 IDH1KD tx -2%.
Screening CCN(CC)CCCNC(=O)C(C)n1nc(C)n2c(cc3occc32)c1=O (configuration not stated) returned DT40 TDP1 no CPT -5% and TDP1 cell CPT -4%.

Source: PubChem BioAssay
